According to PubChem BioAssay AID2314 (National Center for Advancing Translational Sciences (NCATS), 2010):
Where “and” joins values, the source holds several entries; their conditions need not be identical. Equal values may be shown once. About 37,000 (12%) of roughly 300,000 compounds were called active. Many of the other results were omitted from the sample, so actives are more common in it than they were. A number with no mark means an inactive call. Rule as the data show it: active = max response mostly above about 13% (no sharp cut-off); inactive = mostly below about 14%.

Experiment: Cycloheximide Counterscreen for Small Molecule Inhibitors of Shiga Toxin; also: read at 38.3 µM for the half of the compounds with a filed dose; 0% is about no effect
Settings: cell reporter, cycloheximide protein synthesis inhibition counterscreen; active compounds read high

| Structure (SMILES) | max response |
| --- | --- |
| CC(C)(CNC(=O)c1ccc(Cl)c(S(=O)(=O)N2CCc3ccccc3C2)c1)N1CCOCC1 | -3.28% |
| CCN1C(=NCCc2cccnc2)N[C@@H](c2ccccc2)C(C(=O)OC)=C1C | 1.37% and -1.46% |
| O=C(CSc1nc2ccccc2o1)N1CCN(c2ccccc2)CC1 | -3.14% |
| COC(=O)c1cc(S(=O)(=O)N2CCN(c3cc(C)ccc3C)CC2)c[nH]1 | 1.68% |
| O=C(CSc1nc2ccc([N+](=O)[O-])cc2[nH]1)c1ccc(Cl)cc1 | 3.9% |
| Cc1ccc(NC(=O)CN(C)Cc2ccc(F)cc2)c([N+](=O)[O-])c1 | 12.6% (active) |
| O=C(c1cc(COc2ccc(F)cc2F)on1)N1CCOCC1 | 47% (active) |
| Cc1cccc(NC(=O)c2ccc3ccccc3n2)n1 | 56.4% (active) |
| O=[N+]([O-])c1ccc2nc(-c3ccccn3)[nH]c2c1 | 51% (active) |
| COc1ccc(-c2nc3n(c(=O)c2C#N)CCS3)c(OC)c1 | -3.87% |
| S=C(NCCC1=CCCCC1)Nc1ccccc1 | 39.2% (active) |
| COc1ccccc1N1CCN(/N=C\C(Br)=C\c2ccccc2)CC1 | 21.4% |
| O=C(CCSc1ccccc1)N1CCN(c2ccccc2F)CC1 | 48.8% (active) |
| CC1CC(C)CN(C(=O)CCNC(=O)Cn2cnc3ccccc3c2=O)C1 (configuration not stated) | -4.79% |
| CC(NC(=O)COc1ccc(-c2ccccc2)cc1)C1CCCO1 (configuration not stated) | 1.81% |
| O=C1CS(=O)CN1c1ccc(Oc2ccccc2)cc1 (configuration not stated) | -1.61% |
| CCn1nnnc1SCC(=O)Nc1ccc(N(C)C)cc1 | 25.2% (active) |
| FC(F)(F)Oc1ccc(NC(=S)NCc2ccccc2)cc1 | 1.72% |
| O=C1COc2ccc(S(=O)(=O)NCCc3ccc(Cl)cc3)cc2N1 | -8.47% |
| O=C1CCCCN1CCCC(=O)N1CCCC(Nc2ccc(F)cc2)C1 (configuration not stated) | 2.17% |
| CCCC(=O)N1c2ccc(-c3csc(N)n3)cc2CC1C (configuration not stated) | 82.4% (active) |
| CC1C(=O)C(C)C(c2ccc(O)cc2)NC1c1ccc(O)cc1 (configuration not stated) | -3.88% |
| COc1ccc2nc(Nc3nc(-c4ccncc4)cs3)sc2c1 | 21.5% |

| Structure (SMILES) | max response |
| --- | --- |
| CC1CCCN(CCCNC(=O)CN2C(=O)COc3ccc(S(=O)(=O)N4CCOCC4)cc32)C1 (configuration not stated) | -6.25% |
| Cn1c(N)c(C(=O)COC(=O)c2cnc(Cl)c(Cl)c2)c(=O)n(C)c1=O | -2.82% |
| Cc1cc(C)c2nc(-c3ccco3)cc(C(=O)O)c2c1 | 0.856% |
| COc1cc(/C=C2\CCCc3c2nc2ccccc2c3C(=O)O)cc(Cl)c1O | 4.53% |
| Cc1ccccc1N1C(=O)C(Oc2ccc(Cl)cc2)C1CNCC1CCCO1 (configuration not stated) | 0.428% |
| CC1CCCCC1NC(=O)CCS(=O)(=O)c1ccc2c(c1)NC(=O)CO2 (configuration not stated) | -2.74% |
| CCCn1c(C(C)Nc2nc(-c3ccc(C)cc3)cs2)nc2cc(Cl)c(N3CCCCC3)cc21 (configuration not stated) | -2.37% |
| COc1ccc(-c2noc(-c3cccc(OC)c3OC)n2)cc1OC | 36% (active) |
| O=P(O)(CN1CCCCCC1)C1Cc2ccccc2C1 | -0.763% |
| COc1ccc(CC(=O)N/N=C(\C)c2ccccn2)cc1 | -3.12% |
| CC1(C)SC2c3ccccc3C(=O)N2[C@@H]1C(=O)NCc1ccco1 (some centres not stated) | -2.7% |
| CCOC(=O)C1CCN(C(=O)CN2C(=O)c3cccnc3Oc3ccc(C)cc32)CC1 | -3.81% |
| CSc1ccc(C(=O)C2CCCN(C(=O)c3ccc(C)nc3)C2)cc1 (configuration not stated) | -0.923% |
| Cc1cccc(NS(=O)(=O)c2ccc(-c3cnc(C4CC4)o3)cc2)c1 | -3% |
| C/C(=N\NC(=O)Cc1ccccc1[N+](=O)[O-])c1cccnc1 | -0.525% |
| Cc1cccn2c(=O)c(/C=C(\C#N)C(N)=O)c(N3CCCCCC3)nc12 | 12.8% |
| O=C1/C(=C/c2coc3ccc(O)cc3c2=O)SC(=S)N1c1ccccc1 | -2.68% |
| COc1ccc(/C=N/NC(=O)CNC(=O)c2ccc(S(=O)(=O)N3CCCC3)cc2)c(OC)c1 | -1.52% |
| Cc1nc(/N=C(\N)NC(=O)NC2CCCCC2)nc2ccccc12 | 8.1% |
| COc1cccc(C2Nc3cccc4cccc(c34)N2)c1 | 1.12% |
| COc1ccc(/C=C2\SC(=O)N(CCC(=O)NCCCn3ccnc3)C2=O)cc1 | 18.8% (active) |
| COC(=O)C(=Nc1ccccc1)/C(C(=O)C(=O)N(C)c1ccccc1)=C(\O)c1ccc(Cl)cc1 | 23.6% (active) |
| CCCS(=O)(=O)N1CCN=C1SCc1cccc(F)c1 | -1.71% |

| Structure (SMILES) | max response |
| --- | --- |
| CCOc1ccc(CCNC(=O)CCc2nnc3ccc(N4CCCC4)nn23)cc1OCC | 1.2% |
| O=C(NNC(=O)c1ccc(Cl)cc1Cl)c1cccs1 | 47.6% (active) |
| COc1ccc2c(Cl)c(C(=O)NCc3ccco3)sc2c1 | 76.1% (active) |
| COc1ccccc1N=C(C)C1=C(O)COC1=O | -3.1% |
| O=C(CSc1cccc2cccnc12)N/N=C/c1cccnc1 | 31.6% |
| CCCn1nc(NS(=O)(=O)c2ccc(F)cc2)c2cc3ccccc3nc21 | -11.4% |
| Cc1ccc(NS(=O)(=O)c2ccc(F)cc2)nc1 | -3.76% |
| CC(=O)Nc1cccc(/C(C)=N/NC(=O)c2ccccc2Cl)c1 | 8.8% |
| Cc1cc2cc3c(N)[nH]nc3nc2cc1C | 20.7% (active) |
| Cc1nc2ccccc2cc1C(=O)N/N=C/c1ccc([N+](=O)[O-])cc1 | -1.28% |
| CCN(CC)CCCNC(=O)COc1ccc2oc3c(c2c1)CCCC3 | -5.99% |
| CC(N=Cc1nc(-c2ccccc2)oc1O)c1ccccc1 (configuration not stated) | 35.7% (active) |
| COc1ccc(C(=O)NCCNc2ccc([N+](=O)[O-])cn2)cc1 | 4.73% |
| C/C(=N\NC(=O)CNC(=O)C(c1ccccc1)c1ccccc1)c1ccc(C)cc1 | -6.41% |
| COc1cccc(Nc2nc(N)c([N+](=O)[O-])c(NCc3ccco3)n2)c1 | 19.4% (active) |
| Cc1ccc2c(c1)c1ncn(CCC3=CCCCC3)c(=O)c1n2C | -3.65% |
| COCCNC(=S)N/N=C/c1c(C)[nH]c2ccccc12 | 8.43% |
| CCc1ccc(C(=O)CSc2nnc(C)c(=O)[nH]2)cc1 | 1.57% |
| O=C(NC(Cc1ccc(O)cc1)C(=O)O)/C(=C/c1ccccc1)NC(=O)c1ccccc1 (configuration not stated) | 18.4% |
| COc1ccc(CC(=O)Nc2nc(-c3ccc(F)c(F)c3)cs2)cc1OC | -6.69% |
| COc1cc(SC)ccc1C(=O)Nc1nc(C)cs1 | -6.32% |
| CCOCc1nnc(NC(=O)CCC2CCCCC2)s1 | 9.52% |
| Cn1ncc2c(N3CCCCC3)nc(NCCCO)nc21 | -5.17% |

| Structure (SMILES) | max response |
| --- | --- |
| COc1cc2ccccc2cc1C(=O)N(CCN(C)C)c1nc2c(F)cccc2s1 | -3.64% |
| CC(=O)N1CCOc2ccc(S(=O)(=O)N3CCC(C(=O)Nc4ccccc4F)CC3)cc21 | -0.955% |
| COc1cccc(-c2nc3ccc(N4CCN(C)CC4)cc3[nH]2)c1 | -9.87% |
| O=C(CN1CCCC1)Nc1sc2c(c1C(=O)Nc1ccccc1)CCCC2 | 0.772% |
| CC(=O)N1C(C)c2ccccc2C(C)(C)CC12CCCCC2 (configuration not stated) | -1.42% |
| Cc1cccc(N2CCN(C(C)C(=O)N3CCc4ccccc43)CC2)c1C (configuration not stated) | -5.33% |
| O=C(N/N=C/c1cccc2cccnc12)[C@H]1C[C@@H]1c1ccccc1 | 8.61% |
| Cc1cnc(C(=O)OCC(=O)N2CCc3ccccc32)cn1 | 9.5% |
| O=Cc1c(N2CCN(c3cccc(Cl)c3)CC2)nc2ccccn2c1=O | 3.1% |
| O=C1c2cccc(OCC(=O)N3N=C(c4cccs4)CC3c3ccc(F)cc3)c2CCN1Cc1ccccc1 (configuration not stated) | 4.05% |
| C=CCN(C(=O)Cn1ncc2c1-c1cc(C)ccc1OC2)c1ccccc1 | -3.22% |
| Cc1ccc(NC(=O)CN2CCc3ccccc3C2)cc1C | 18% |
| CSCCC(NS(=O)(=O)c1ccccc1F)C(=O)N1CC=C(c2ccccc2)CC1 (configuration not stated) | -2.39% |
| Cn1c(=N)n(CC(O)c2cccs2)c2ccccc21 (configuration not stated) | -3.56% |
| CC1CN(C(=S)Nc2ccc(S(N)(=O)=O)cc2)CC(C)O1 (configuration not stated) | -1.03% |
| Nc1[nH]c(=S)nc2nc(-c3ccccc3)c(-c3ccccc3)nc12 | -2.36% |
| COc1ccc(/C=N/Nc2nc(-c3ccc(C)cc3)c(C#N)c(=O)[nH]2)cc1 | -2.53% |
| Cc1cccc(C(=O)NCCCN(C)CCCNC(=O)c2cccc(C)c2)c1 | -0.372% |
| O=C(CSc1nnc(-c2cnccn2)n1Cc1ccco1)c1ccc(Cl)c(Cl)c1 | 0.777% |
| CCc1nc(C)cn1S(=O)(=O)c1cc([N+](=O)[O-])ccc1Cl | -1.54% |
| CN(C)CCn1c(=S)[nH]c2ccc(Cl)cc2c1=O | -5.79% |
| O=C(CN1CCN(c2ccccc2)CC1)Nc1ccc(F)cc1 | 0.655% |
| CCC(O)C1CCN(Cc2cn(-c3ccc(OC)cc3)nc2-c2cccc(F)c2)CC1 (configuration not stated) | 10.6% (active) |
